# From PubChem
# This is a sample that favours compounds with a hit; in the whole collection about 12% have one here.
# HP1b chromo inh – blocks HP1-beta chromodomain binding to methylated histone tails | AID 540317 | AlphaScreen HP1-beta / biotin-H3K9me3 peptide binding | P83916 | hit rate 0.56% among 390,000 | Potency, µM (titrated, usually from 114 µM), for the others: at the top dose activity change, negative = inhibition, actives largely listed as inhibitors; further: nearly all actives have a fitted effect of over 70% in size
# Target sequence (P83916 whole entry, looked up): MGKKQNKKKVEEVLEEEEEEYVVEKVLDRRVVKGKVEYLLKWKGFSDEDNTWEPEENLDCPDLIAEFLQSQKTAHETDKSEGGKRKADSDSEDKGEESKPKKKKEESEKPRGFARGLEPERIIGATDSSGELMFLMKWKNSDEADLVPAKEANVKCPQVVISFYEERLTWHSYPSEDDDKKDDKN
#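 AlphaScreen: HP1-beta (50 nM) preformed 30 min with biotin-H3(1-18)K9me3 peptide (50 nM) in PBS pH 7.4, 0.01% Tween-20. Compound added for 30 min at RT, then streptavidin donor/nickel chelate acceptor beads (10 ug/mL) for 30 min.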
# PLK1 PBD block – inhibitors of human PLK1 polo-box domain binding; Potency, µM, for inactives: max response, negative = inhibition, most hits filed as inhibitors; AID 720504; hit rate 2.8% among 360,000; Plk1 PBD binding of FITC phosphopeptide, fluorescence polarization; further: series mostly up to about 57 µM; on the % scale 0 is the no-effect control and ±100 the full control effect; nearly all actives have a fitted effect of over 65% in size
# BAZ2B inh – blocks human BAZ2B; Potency, µM (titrated, usually from 114 µM), without a hit: top-dose activity change, negative = inhibition, most hits filed as inhibitors; hit rate 4.4% among 360,000; AlphaScreen BAZ2B-H3K14Ac peptide displacement; AID 504333; further: on the % scale 0 is the no-effect control and ±100 the full control effect; nearly all actives have a fitted effect of over 60% in size
#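 AlphaScreen luminescence quantifies BAZ2B engagement of H3K14Ac peptide; the protein and biotinylated peptide are both at 50 nM final, buffer PBS pH 7.4 with 0.01% Tween-20, all steps at room temperature.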
# G9a block – G9a (human) methyltransferase inhibition; Potency, µM (doses to about 102 µM), for the others: top-dose activity, negative = inhibition, most hits filed as inhibitors; G9a H3K9 monomethylation, AlphaScreen, 2 h; AID 504332; hit rate 8.8% among 350,000; further: on the % scale 0 is the no-effect control and ±100 the full control effect; nearly all actives have a fitted effect of over 75% in size
# Target sequence (Q96KQ7 913-1193 limits assumed): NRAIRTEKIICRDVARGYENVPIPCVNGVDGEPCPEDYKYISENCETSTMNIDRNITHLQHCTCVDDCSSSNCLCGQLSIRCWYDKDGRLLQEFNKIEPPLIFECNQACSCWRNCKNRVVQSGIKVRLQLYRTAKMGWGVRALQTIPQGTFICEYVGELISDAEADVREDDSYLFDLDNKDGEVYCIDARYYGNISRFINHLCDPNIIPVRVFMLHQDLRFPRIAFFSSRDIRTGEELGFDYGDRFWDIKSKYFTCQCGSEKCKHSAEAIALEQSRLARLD
#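 Signal arises when biotinylated H3K9 peptide, once monomethylated, bridges streptavidin donor and antibody-captured acceptor beads. Enzyme at 20 nM was preincubated 15 min with test compounds; peptide 500 nM and SAM 20 uM then reacted for 2 h.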
# JMJD2A Tudor inh – blocks the human JMJD2A Tudor domain | hit rate 4.4% among 390,000 | AlphaScreen JMJD2A-Tudor / H3K4me3 peptide binding | AID 504339 | Potency, µM (top dose mostly 114 µM), for inactives: at the top dose activity change, negative = inhibition, usual class: inhibitors; further: on the % scale 0 is the no-effect control and ±100 the full control effect; nearly all actives have a fitted effect of over 50% in size
# Sfp inh – blocks B. subtilis Sfp PPTase activity | Q9F4F7 | Biochemical Sfp PPTase activity, qHTS | Potency, µM, for the others: largest response in the series, negative = inhibition, hits mostly inhibitors | hit rate 3.5% among 310,000;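 further: the enzyme is Sfp with the accession as filed and its product quenches rhodamine fluorescence; 0% = enzyme reaction without inhibitor and -100% = no enzyme wells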
#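 Buffer: 50 mM Hepes-Na pH 7.6, 10 mM MgCl2, 0.01% Nonidet P-40, 0.01% BSA. Enzyme 15 nM, pre-exposed to compound 15 min; substrates then added and fluorescence change tracked over 30 min.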
# * = called active by the depositor; ? = inconclusive; . = not tested or not shown; ! = repeats disagree; [ ] = dose if it differs, or a comment. The call rests on the fitted dose curve; in most records, active means well fitted curve in the direction sought with a large enough effect; inconclusive means small, poorly fitted or top-dose-only effect, or another doubt; inactive means no such curve, though single readings can be large; an effect the other way counts as inactive or inconclusive. Potency means the concentration at half of the fitted maximal effect.
SMILES,HP1b chromo inh,PLK1 PBD block,BAZ2B inh,G9a block,JMJD2A Tudor inh,Sfp inh
O=C(O)c1ccc2cc(-c3ccc(O)c(C45CC6CC(CC(C6)C4)C5)c3)ccc2c1,.,.,.,.,.,-8.8%
Cc1ccc(Nc2nnc(SCC(=O)Nc3ncc(S(=O)(=O)c4ccc([N+](=O)[O-])cc4)s3)s2)cc1,-4.2%,-6.5%,-19.0%,-10.2%[59 µM],-23.1%,-16.0%
Cc1ccc(S(=O)(=O)N2CCN(C(=O)COC(=O)CNC(=O)c3ccc(Cl)cc3Cl)CC2)c(C)c1,-2.2%,-20.4%,.,.,25.1µM*,.
O=C(c1ccsc1)N1CCCC(Nc2cccc(F)c2)C1 (stereo unspecified),16.0%,-9.2%,-1.3%,52.5%,-22.7%,6.4%
Cc1cc(Cl)ccc1OCCn1cncn1,40.1%,4.4%,-0.9%,2.8%,-2.1%,-1.2%
N#C/C(=C\c1cccs1)C(=O)N1CCOCC1,14.5%,-1.9%,-5.2%,17.5%[59 µM],-4.0%,18.0%
C#CCOCCOCCOCCNc1nc(N2CCN(C(=O)[C@H](CC(N)=O)n3cc([C@@H](N)CC(N)=O)nn3)CC2)nc(N2CCN(C(=O)[C@H](CC(N)=O)n3cc([C@@H](N)CC(N)=O)nn3)CC2)n1,41.2%,-4.2%,.,.,25.1µM*,.
NC(=S)n1[nH]c(-c2ccc([N+](=O)[O-])cc2)c(N=Nc2ccccc2[N+](=O)[O-])c1=O,-5.8%,-27.9%,39.8µM*,0.9%,?,7.3%
CC1(C)CC(=O)c2cc(C(=O)NC3CCSC3=O)c(=O)n(-c3ccccc3)c2C1 (stereo unspecified),29.7%,-11.2%,10.6%,?,-7.9%,1.0%
COc1ccc(S(=O)(=O)Nc2ccc(N3CCOCC3)cc2)cc1[N+](=O)[O-],33.3%,-7.2%,-29.8%,44.7µM*,-15.4%,-17.4%
COC(=O)C(C(=O)Nc1nc2ccccc2s1)C1CCCC1 (stereo unspecified),34.9%,-0.8%,-3.6%,.,-4.8%,-1.6%
O=C(C[n+]1ccc2ccccc2c1)c1cccc2ccccc12,19.2%,23.8µM*,-18.6%,28.2µM*,-29.1%,-12.6%
CC(=O)C1=C(C)N(Cc2ccccc2)C(=O)N[C@@H]1c1cccc(C(F)(F)F)c1,18.1%,-15.6%,-19.0%,50.1µM*,-28.7%,-7.8%
CCOC(=O)c1nn(-c2ccccc2)c(=O)c2c(NC(C)=O)scc12,23.3%,-9.9%,.,-46.1%,-11.0%,15.6%
Fc1cccc(CN2CCCCCCC2)c1,?,4.0%,?,12.6µM*,2µM*,-16.8%
CCN(CC)c1ccc(NC(=O)c2sc3nc4c(cc3c2N)CN(C)CC4)cc1,17.4%,.,?,?,-34.7%,.
Clc1ccc(-c2[nH]ncc2N=Nc2ccccc2)cc1,-8.7%,5.4%,?,?,?,2.7%
C=CCNC(=O)c1ccc(NC(=O)C2=CSCCO2)cc1,2.4%[57 µM],-7.7%,18.4%,95.3%[59 µM],-21.4%,13.9%
CC(C)c1ccc(OCC(O)CN2CCN(c3ccccc3)CC2)cc1 (stereo unspecified),-5.9%,4.3%,56.2µM*,?,-35.9%,-2.1%
CCC(=O)N1c2ccccc2CC1C(=O)NCCCN1CCN(c2cc(C)ccc2C)CC1 (stereo unspecified),55.2%,.,-21.6%,9.9%[59 µM],-29.1%,.
COc1ccccc1C1(O)C(=O)Nc2ccccc21 (stereo unspecified),75.7%,-7.9%,-12.3%,-9.3%[2.33 µM],-3.8%,-1.4%
COc1cc(C(=S)N2CCOCC2)cc(OC)c1OC,-30.5%,26.7µM*,-1.1%,39.8µM*,1.4%,50.1µM*!
Cc1ccc(C(=O)NC(=S)NNC(=O)c2ccccc2O)cc1,23.8%,-4.9%,3.2%,?,-6.6%,26.2%
Cc1cc(NC(=O)CN2CCN(S(=O)(=O)c3ccc(Cl)cc3)CC2)no1,33.6%,-6.0%,-6.3%,-48.7%[59 µM],-13.5%,17.3%
COc1ccc(N2CCN(C(=O)COC(=O)CNC(=O)c3ccc(Cl)cc3Cl)CC2)cc1,-10.1%,-7.5%,-30.3%,44.7µM*,-12.8%,.
SMILES,HP1b chromo inh,PLK1 PBD block,BAZ2B inh,G9a block,JMJD2A Tudor inh,Sfp inh
Cc1cc(/C=C(/C#N)c2nc3ccccc3[nH]2)c(C)n1-c1ccccc1C(=O)O,-15.4%,-8.3%,50.1µM*,31.6µM*,-35.4%,17.8%
CCCOC(=O)Nc1ccc(N2CCCCC2)cc1,-29.9%,4.3%,70.8µM*,8.91µM*,?,-17.1%
COc1cc(/C=N/Nc2cccc3cccnc23)cc(OC)c1O,?,-9.9%,28.2µM*,10µM*,?,50.1µM*
O=C(NC(=S)NNC(=O)c1ccccc1O)c1ccc(F)cc1,8.5%,-26.5%,?,4.0%,56.2µM*,17.5%
C=CCNC(=O)c1oc2ccc(S(=O)(=O)N(CC)CC)cc2c1C,26.0%,9.47µM*,-28.7%,?,-15.5%,3.0%
Clc1ccc(Cl)c(OCCN2CCCC2)c1,?,-2.9%,?,50.1µM*,31.6µM*,3.8%
CCNc1ncc2nc(-c3ccc(Cl)cc3)c(=O)n(-c3ccc(OC)cc3)c2n1,.,.,.,3.3%[0.501 µM],.,30.9%
Fc1cccc(CSc2ccc(-c3ccc4c(c3)OCO4)nn2)c1,33.4%,-0.7%,2.2%,-9.6%,-4.7%,-16.3%
CCOC(=O)C(C(C)C)C(N)Cc1ccc(F)cc1 (stereo unspecified),4.3%,-7.9%,50.1µM*,-38.0%,?,6.1%
CCOC(=O)N1CCC(=NNC(=O)COc2ccc(OC)cc2)CC1,29.1%,-8.0%,-3.7%,11.9%[59 µM],-21.1%,-3.3%
O=C1C=C(OCCCl)CC(c2cccc(Cl)c2)O1 (stereo unspecified),.,2.6%,.,.,.,.
Clc1ccc(Cl)c(OCCN2CCOCC2)c1,37.2%,-1.1%,4.4%,-3.0%[59 µM],-5.4%,0.8%
O=C(O)c1ccc2c(c1)-c1nc3ccccc3n1C2=O,3.5%,-8.2%,?,39.8µM*,17.8µM*,?
O=C(NCCC(=O)N1CCN(c2ccccc2O)CC1)c1ccc(Cl)cc1,7.6%,-1.7%,-4.8%,50.1µM*,-17.9%,.
Cc1ccc(C(=O)Nc2ncc3c(Cl)cccc3n2)cc1,-11.7%,21.2µM*,-34.8%[57.1 µM],98.5%[59 µM],?,11.6%
c1ccc(CNc2nc(NCc3ccccc3)c3sccc3n2)cc1,.,-3.7%,.,.,.,.
Cc1ccc(C(c2nnnn2C2CCCC2)N2c3ccccc3CC2C)cc1 (stereo unspecified),25.6%,-0.4%,-10.5%,70.8µM*,-17.5%,9.1%
CCOc1ccc(NC(=O)Cn2sc3nc(C)cc(C)c3c2=O)cc1,5.62µM*,0.947µM*,-37.0%,0.282µM*,0.891µM*,2.82µM*
COC(=O)Cc1cc(=O)n(-c2nc3ccccc3[nH]2)[nH]1,26.5%,-11.3%,7.94µM*,5.6%[59 µM],17.8µM*,22.0%
Cc1ccc(-n2c(=O)cc(N3CCN(c4ccccc4Cl)CC3)[nH]c2=O)cc1,6.2%[57 µM],.,1.6%,1.6%[59 µM],-11.0%,.
O/N=C/c1ccc2ccccc2n1,-1.3%,-7.7%,-6.6%,.,-7.6%,-9.8%
